An excerpt weighted towards active compounds, which were near 4% of everything screened.
TROY NFkB inh: inhibitors of TROY-dependent NF-kB signaling; Q293 LMP1-TROYcd NF-kB luciferase reporter, 4 h; inhibition, % at 10 µM; actives 0.98% (n = 360,000);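 active means compounds whose plate-normalised and pattern-corrected inhibition of the luciferase reporter signal at the single screening dose is 50% or more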
Peg3 promoter: reduces Peg3 promoter-driven luciferase expression in HeLa; HeLa PEG-Prom luciferase reporter, luminescence, overnight; inhibition, % at 20 µM; actives 1.7% (n = 360,000);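 active means inhibition of at least 50% at 20 µM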
CF NFkB inh: blocks PAF-induced NF-kB reporter in cystic fibrosis cells. KKLEB NF-kB-GFP reporter, GFP fluorescence overnight. inhibition, % at 5 µM. actives 0.86% (n = 360,000);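 active means at least 50% inhibition at 5 µM, scaled per plate between neutral and stimulator controls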;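 further: PAF is a Pseudomonas aeruginosa culture filtrate used as stimulus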
HIF-2a block: blocks HIF-2a reporter activity | inhibition, % at 18.8 µM | 786-0 RCC cells HIF-2a reporter, luciferase luminescence, overnight | actives 0.72% (n = 360,000);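 active means inhibition of the luminescence signal of 40% or more relative to plate controls, in a single-dose primary screen at 18.75 µM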
TWEAK Fn14 block: blocks TWEAK-Fn14 interaction in a reporter cell assay; TWEAK-stimulated Fn14 reporter cells, luciferase luminescence, 8 h; inhibition, % at 10 µM; actives 2% (n = 360,000); AID 1159606; in the data active means inhibition above about 50%
KKLEB tox: CF airway cell cytotoxicity counter-screen; KKLEB CF airway cells viability, ATPlite luminescence, overnight; hits give low values; cells stimulated with P. aeruginosa culture filtrate; activity change (cytotoxicity), % at 5 µM; actives 0.36% (n = 360,000); AID 602141;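 active means corrected activity change at or below -50% at 5 µM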
Each line names hits and unclear results; the compound was inactive in the other large screens.

COc1ccc(-c2nc(-c3ccncc3)no2)c(OC)c1	TWEAK Fn14 block 56
Cc1ccc(S(=O)(=O)N(C(=O)c2ccncc2)c2ccc3oc4c(c3c2)CCCC4)cc1[N+](=O)[O-]	TROY NFkB inh 54
O=C(NC(c1ccc(Cl)cc1)c1cnccn1)C1CCN(CCOc2ccc(F)cc2)CC1 (configuration not stated)	none
CCOc1cccc(C(=O)Nc2cccc(-c3nnc(-c4ccc(C)cc4)o3)c2)c1	CF NFkB inh 56.8, KKLEB tox -67.9
O=C(OCc1nnc(-c2ccc(Cl)cc2)o1)C12CC3CC(CC(O)(C3)C1)C2	TROY NFkB inh 67
COc1cc(NC(=S)Nc2ncccc2C)cc(OC)c1OC	none
CCCCS(=O)CC(COc1ccc(Cl)cc1)OC(=O)c1ccccc1 (configuration not stated)	none
CN(C)c1[nH]c(=O)c(C#N)c2c1CCN2Cc1ccccc1	none
COc1ccc(-n2nc3c(N4CCC(C(=O)NCCc5ccccc5C)CC4)nnc(C)c3c2C)cc1	Peg3 promoter 103
CC(N)c1csc(NC(=O)c2cc(C(C)(C)C)nn2Cc2ccccc2)n1 (configuration not stated)	none
O=C1C(=O)N(CCN2CCOCC2)C(c2ccccn2)/C1=C(/O)c1ccccc1 (configuration not stated)	TWEAK Fn14 block 63
COc1ccccc1C=C1CCc2ccccc2C1=O	TWEAK Fn14 block 72
O=C1CS/C(=N\c2ccccn2)N1C1CCCCC1	TWEAK Fn14 block 53.3
CC1(C)CC2(C)OC2C2(C1)N=NC(=Nc1ccccc1)O2 (configuration not stated)	Peg3 promoter 73
COc1cc(CNC(=O)Nc2nc(C(N)Cc3ccc(C(F)(F)F)cc3)cs2)cc(OC)c1OC (configuration not stated)	Peg3 promoter 98
COc1cccc(-c2cc3onc(-c4ccccc4)c3c(=O)n2C)c1	TROY NFkB inh 61, TWEAK Fn14 block 70
CC(=O)O[C@@H]1C[C@@]2(C)[C@@H](CC[C@H]2[C@@H](C)/C=C\CC(C)C)C2=C[C@@H](O)[C@@]3(O)C[C@@H](O)[C@H](O)C[C@]3(CO)[C@]21O	none
C[C@@H]1CN([C@H](C)CO)C(=O)c2cccc(NC(=O)NC3CCCCC3)c2O[C@@H]1CN(C)C(=O)Nc1ccc(C(F)(F)F)cc1	Peg3 promoter 88
Cc1ccc(C)c(Cn2c(=O)n(C)c(=O)c3sccc32)c1	none
COc1cc(OC)c(OC)cc1CNCCNC(=O)c1ccco1	TWEAK Fn14 block 96
Cc1cc(=O)[nH]c(N/N=C/c2c(F)c(F)c(F)c(F)c2F)n1	none
COC(=O)c1cccc(NC(=O)C23CC4CC(C2)CC(n2cncn2)(C4)C3)c1	none
Cc1ccc(C2C(C(=O)c3cc4ccccc4o3)=C(O)C(=O)N2c2cc(C)on2)cc1 (configuration not stated)	none
O=C(c1ccco1)N1CCN(c2ncnc3c2nnn3Cc2ccccc2Cl)CC1	none
COc1ccc(CNC(=O)Nc2nc(C(N)Cc3ccc(Cl)cc3)cs2)cc1 (configuration not stated)	Peg3 promoter 96
CCCCn1c(NS(=O)(=O)c2ccc(C)cc2)c(S(=O)(=O)c2ccccc2)c2nc3ccccc3nc21	TROY NFkB inh 63.9
Cc1cc(NC(=O)c2cccc(COc3ccc(Br)cc3)c2)no1	none
N#Cc1c(F)cccc1N1CCOCC1	TWEAK Fn14 block 87.4 (no result: TROY NFkB inh)
CCOC(=O)C1=C[C@@H](C(C)C)N(S(=O)(=O)c2ccc(C)cc2)[C@H]1c1ccc(C(C)C)cc1	none
CC(=O)C(=Nc1ccc(Cl)cc1Cl)NNc1cccc(Cl)c1	none (no result: TROY NFkB inh)
Cc1ccccc1NS(=O)(=O)c1ccc(C(=O)OCC(=O)NCC(C)C)cc1	none
CCOc1ccc(C(=O)C(CN2CCOCC2)c2ccccc2)cc1 (configuration not stated)	Peg3 promoter 82
CCOC(=O)C1(C#N)C(=O)CSC1=Nc1ccccc1Cl (configuration not stated)	none
COc1ccc(CN(C(=O)/C=C/C(=O)c2ccc(OC)cc2O)C(C(=O)NC2CCCCC2)c2ccncc2)cc1 (configuration not stated)	none
O=C(Nc1cc(Sc2ccccn2)cc([N+](=O)[O-])c1)c1cccc(F)c1	TWEAK Fn14 block 65
COc1ccc(C(=O)Nc2nnc(C3=COCCO3)o2)cc1OC	none
O=[N+]([O-])c1cccc(C=NNC(=S)NC23CC4CC(CC(C4)C2)C3)c1	TROY NFkB inh 60
CCCCCCc1cc2cc(C(=O)NC)c(=N)oc2cc1O	none
